GBA activity: Glucocerebrosidase. Lysosomal acid glucosylceramidase (Homo sapiens), P04062. purified enzyme, resorufin glucoside fluorescence (screen aimed at inhibitors), 20 min. Potency, µM. actives 1.1% (n = 48,000); in the data active = potency below about 15 µM;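 note: the screen sought inhibitors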
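Wild-type enzyme at 0.2 nM final in 50mM citric acid/KH2PO4, 10mM sodium taurocholate, 0.01% tween-20, pH 5.9, with resorufin beta-D-glucopyranoside at 30 uM final. Compounds titrated, 20 min at RT, red fluorescence read; AC50 from titration.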
GFP derepression: qHTS Assay for Epigenetic Modulators. AID 597, 2007. Potency, µM (series often up to 46.1 µM). mouse C127i GFP locus derepression, cytometry, 30 h. actives 0.09% (n = 68,000)
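Read-out is the number of GFP-positive cells, scored as fluorescent objects 20 to 120 um wide, reflecting derepression of a silenced CMV-GFP reporter in murine C127i cells after 30 h compound exposure at 37 C.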
Ub-GFP proteasome: Ubiquitin-GFP Assay | 67,000 tested, under 10 active | AID 526, 2006 | Potency, µM (series often up to 45.9 µM), usual class: activators | Ubiquitin-GFP reporter cells, proteasome inhibition, GFP fluorescence; response scale: untreated = 0%, 10 µM MG-132 = 100%; active = well fitted activation curve with a large enough effect, not every such curve was filed as active
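Proteasome block read as GFP accumulation: ubiquitin(G76V)-GFP U2OS cells exposed to compound (2.9 nM–46 uM) for 4 hr at 37 C. Normalization used untreated cells as 0% and 10 uM MG-132 as 100%; concentration-response curves fitted.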
Casp7 inh: qHTS Assay for Allosteric/Competitive Inhibitors of Caspase-7. P55210. recombinant caspase-7, Ac-DEVD-AFC fluorescence rate. Potency, µM (top dose mostly 57.5 µM), usual class: inhibitors. actives 0.02% (n = 75,000). AID 889, 2007; active = well fitted inhibition curve with a large enough effect in the main read-out, with a control signal flat, not every such curve was filed as active
HBB splicing: qHTS Assay for Modulators of Hemoglobin Beta Chain Splicing | actives 0.06% (n = 65,000) | AID 925, 2007 | Potency, µM (titrated, usually from 46.1 µM), most hits filed as activators | HBB splicing reporter cell assay, activation; EGFP reporter with mutant IVS2-654 intron; response scale: normalised to 500 nM splice-correcting PNA
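Compounds were applied for 2 days to HeLa EGFP-654 cells, 500/well in Optimem with 2% FCS. The reporter's EGFP is disrupted by mis-splicing of beta-globin intron IVS2-654. Readout: summed well GFP fluorescence from 488 nm laser scanning; reference was 500 nM antisense […] 654 PNA.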
Casp1 inh: qHTS Assay for Allosteric/Competitive Inhibitors of Caspase-1. actives 0.03% (n = 75,000). P29466. Caspase-1 enzyme, Ac-WEHD-AFC fluorogenic rate. Potency, µM (series often up to 57.5 µM), actives largely listed as inhibitors
Numbers stand for hits; n = inactive; u = inconclusive; x = no result shown; [ ] = remark or other dose. Many of the other results were omitted from the sample, so hits are more common in it than they were. Unless noted, calls come from the whole dose curve; as a rule, active = well fitted curve in the direction sought with a large enough effect; inconclusive = small, poorly fitted or top-dose-only effect, or another doubt; inactive = no such curve, though single readings can be large; an effect the other way counts as inactive or inconclusive.

SMILES | GBA activity | GFP derepression | Ub-GFP proteasome | Casp7 inh | HBB splicing | Casp1 inh
O=C(O)CC(NC(=O)c1ccccc1NC(=O)c1ccccc1)C(=O)O (stereo unspecified) | x | n | n | n | n[9.22 µM] | n
CC(c1nnc(SCC(=O)c2c(N)n(C)c(=O)n(C)c2=O)n1-c1ccc(Cl)cc1)N(C)C (stereo unspecified) | n | n | n | n | n | n
O=C1c2cccc(O)c2C(=O)c2c(O[C@@H]3O[C@H](CO)[C@@H](O)[C@H](O)[C@@H]3O)cccc21 | x | n[9.22 µM] | n[9.17 µM] | n[11.5 µM] | n[9.22 µM] | n[11.5 µM]
S=C(Nc1ccccn1)c1ccccn1 | x | 4µM | n | n | n[9.22 µM] | n
O=C(O)Cn1c(O)c(C=Nc2ccccc2)sc1=S | n | n | n | u | n | x
O=C(NCCNCCO)c1c(O)c2cccc3c2n(c1=O)CCC3 | n | n | n | n | x | n
Cc1cccc(NC(=O)c2ccc(NS(=O)(=O)c3c(C)noc3C)cc2)c1 | 12 | n | n | n | n | n
COc1ccc(Nc2cc(C)nc(N3CCOCC3)n2)cc1 | 11 | n | x | n | n[0.369 µM] | n

Screens from PubChem BioAssay.
